From PubChem BioAssay
Where “and” joins values, the source holds several entries; their conditions need not be identical. Identical values can stand only once. Records with an inconclusive call do not appear. Some structures have more than one record in an assay (separate samples or runs), and their calls can disagree. Some of the results follow. Calls of active or inactive are those of the source.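 The calls were made as follows, unless noted: active = GFP response above 150% of the DMSO level; inconclusive = fewer than 70 events counted for a yeast strain; inactive = the rest.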

Columns and labels:
[1] = rapamycin-like changes in RPL19A-GFP expression – cell-based, S. cerevisiae, multiplex flow cytometry, primary screen (AID 1862; in the data active = percent of DMSO control GFP below about 86%;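 also: lower values mimic rapamycin by blocking the RPL19A rise seen in DMSO cells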); conditions: S. cerevisiae RPL19A-GFP strain, flow cytometry fluorescence, 3 h; at 10 µM; stronger effect = lower value
[2] = TOR pathway GLN3 branch reporter MEP2-GFP changes – S. cerevisiae, multiplex flow cytometry, primary screen (AID 1867;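 active = GFP response, as percent of the DMSO control, above the screen-wide mean plus 3 SD, about 139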;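 also: median GFP channel fluorescence of barcode-gated MEP2-GFP cells measured by flow cytometry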); conditions: S. cerevisiae MEP2-GFP strain, 3 h, at 10 µM, stronger effect = higher value, 100% means same as DMSO wells
[3] = TOR pathway RTG branch CIT2 reporter changes – S. cerevisiae, GFP fusion, multiplex flow cytometry, primary screen (AID 1870;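 active = percent response above a set limit, the screen-wide mean plus 3 SD, cut at about 130% in these data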;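 also: barcoded CIT2-GFP strain pooled with four other GFP strains with rapamycin as positive control; median GFP fluorescence per well over plate mean of DMSO wells so 100% = DMSO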); conditions: S. cerevisiae CIT2-GFP expression, 3 h, at 10 µM, stronger effect = higher value
[4] = TOR pathway LAP4-GFP level changes – S. cerevisiae, multiplex flow cytometry, primary screen (AID 1873;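 active = GFP signal, as percent of the solvent control, above the screen mean plus 3 SD, about 149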); conditions: S. cerevisiae LAP4-GFP expression, 3 h, at 10 µM, stronger effect = higher value
[5] = yeast AGP1-GFP level changes, GLN3 branch – cell-based, multiplex flow cytometry, S. cerevisiae, primary screen (AID 1887;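 active = GFP signal above the screen-wide mean plus 3 SD, that is over about 124.5% of the solvent control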;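 also: AGP1-GFP fusion strain of S. cerevisiae within a five-strain barcoded multiplex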); conditions: 3 h, at 10 µM, stronger effect = higher value
[6] = hit retest on RPL19A-GFP reporter strain – cell-based, S. cerevisiae, flow cytometry, cherry picks, mother/daughter gates, confirmation (AID 2270;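 active = GFP response below 50% of the DMSO control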); conditions: 3 h, at 10 µM, stronger effect = lower value, 100 = same GFP as DMSO wells
[7] = yeast TOR pathway reporter LAP4-GFP change – cell-based, cherry picks, flow cytometry, mother/daughter gates, confirmation (AID 2271;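 active = GFP response above 150% of the DMSO control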;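 also: ratio of sample to DMSO plate mean so 100% equals DMSO level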); conditions: S. cerevisiae LAP4-GFP strain, 3 h, at 10 µM, stronger effect = higher value, 100 means same as DMSO control
[8] = TOR pathway reporter MEP2-GFP, retest of hits – S. cerevisiae, flow cytometry GFP, cherry picks, confirmation (AID 2272;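 active = GFP response above 150% of the DMSO control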;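 also: ratio of well signal to plate DMSO mean so 100% equals DMSO level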); conditions: S. cerevisiae MEP2-GFP strain, 3 h, at 10 µM, stronger effect = higher value
[9] = yeast AGP1-GFP fluorescence change, single-dose – cell-based, flow cytometry, S. cerevisiae, cherry picks, confirmation (AID 2273);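 also: median GFP channel fluorescence over the whole cell population gate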; conditions: S. cerevisiae AGP1-GFP strain, 3 h, at 10 µM
[10] = TOR pathway CIT2 reporter hit retest – S. cerevisiae, GFP fusion, cherry picks, mother/daughter gates, confirmation (AID 2274); conditions: S. cerevisiae CIT2-GFP strain, flow cytometry, 3 h, at 10 µM, stronger effect = higher value
[11] = reduced mouse 2C T cell binding to pMHC/ICAM-1 vesicles – MLPCN validation set, flow cytometry, LFA-1/ICAM-1 modulator project, pilot screen (AID 2523;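 active = response below a set limit, under 55% cells CD8-positive and vesicle-bound, and CD8 cells' 90th-percentile brightness under 279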;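 as to vesicle binding response: mean PE anti-B7-1 fluorescence of CD8+ cells relative to row control; 100% = QL9-loaded vesicles with DMSO vehicle in the same plate row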); conditions: 2C mouse CD8+ T cells, at 7 µM, stronger effect = lower value; double positive events: measured here: CD8+/vesicle+ event percentage
[12] = molecular target: Integrin beta-1 (Homo sapiens) + Integrin alpha-4 (Homo sapiens) (UniProt P13612+P05556); experiment: alpha4beta1 integrin LIBS antibody binding reduction – U937 cells, HUTS-21 mAb, flow cytometry, validation set, VLA-4 allosteric modulator project, pilot screen (AID 2674;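 active = inhibition above 50%, about 3 SD of the validation set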;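 also: antibody binding induced by the VLA-4 ligand LDV present at three times its Kd; 0% = LDV ligand with antibody and no compound and 100% = antibody without LDV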); conditions: HUTS-21 LIBS mAb binding, at 6.7 µM, stronger effect = higher value, binding induced by LDV ligand
[13] = calorie-restriction mimetic ROS inhibitors, yeast – validation compound set, pilot screen (AID 2706;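 active = superoxide response below 65% of plate, a cut near 3 SD across the whole screen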;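 also: yeast exposed to compound for one week at 30 degrees C before staining; 100% = mean of all compound wells on the same plate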); conditions: S. cerevisiae aging, superoxide DHE fluorescence; at 10 µM; stronger effect = lower value
[14] = molecular target: Beta-adrenergic receptor kinase 1 (Homo sapiens) (UniProt P25098); experiment: GRK2 binders displacing RNA aptamer, biochemical, validation, human GRK2, bead flow cytometry (AID 488806;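 active = aptamer binding inhibition above 30%, about 3 SD of noise from non-fluorescent compounds; inactive = inhibition at or below 30%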); conditions: bead-bound GRK2, FAM-aptamer displacement, at 10 µM, stronger effect = higher value
[15] = molecular target: Beta-2 adrenergic receptor (Homo sapiens) (UniProt P07550); experiment: agonist-induced loss of surface beta2AR – cell-based, FAP fluorogen, flow cytometry, validation set, pilot screen (AID 504459;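 active = percent response above 42, roughly 3 SD of non-fluorescent test compounds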;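 also: agonist-driven loss of surface beta2AR via internalization measured by FAP dye flow cytometry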); conditions: Am2.2-beta2AR cells, at 10 µM, stronger effect = higher value
[16] = molecular target: AP-2 complex subunit beta (Homo sapiens) (UniProt P63010); experiment: beta-arrestin/AP2 interaction blockers – biochemical, validation set, GST-AP2 beads, flow cytometry, pilot screen (AID 504541;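 active = inhibition above 54%, about 3 SD of non-fluorescent compounds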;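 also: AP2 carries R879A mutation and is captured from E. coli lysate; bead-bound FITC arrestin peptide fluorescence measuring arrestin peptide binding to AP2; 0% = DMSO wells and 100% = excess unlabeled arrestin peptide control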); conditions: FITC arrestin peptide, at 10 µM, stronger effect = higher value, AP2 beta2 appendage fragment, R879A mutant
[17] = cytosolic pH regulators acting via V-ATPase – S. cerevisiae, pHLuorin, HTS validation (AID 504600; in the data active = response above about 15%;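 also: plate controls were DMSO for no effect and reference compound for full effect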); conditions: V-ATPase proton transport, at 10 µM, stronger effect = higher value
[18] = test system: anti-desmoglein-3 scFv antibody binding to human DSG3; experiment: blockers of pathogenic pemphigus antibody–desmoglein-3 binding – biochemical, validation compound set, bead-based, flow cytometry, pilot screen (AID 588368;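 active = binding below the plate cutoff, the plate median minus 3 SD, with a reading above zero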;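 also: signal is the median channel fluorescence of bead-bound GFP antibody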); conditions: Protein G beads, DSG3-Fc, scFv-GFP binding, at 10 µM, stronger effect = lower value
[19] = Nile Red efflux blockade in pump-expressing yeast – validation compound set, multiplex, phenotypic, pilot screen (AID 588506;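 active = efflux inhibition above 0.42, the validation set average plus 4 SD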;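 also: Nile Red retained in cells so higher fluorescence means more efflux inhibition; 0 = negative control wells and 1 = enniatin B 25 µM full block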); conditions: S. cerevisiae pump-expressing triplex, Nile Red efflux flow cytometry; at 10 µM; stronger effect = higher value; the pumps come from Candida albicans
[20] = molecular target: ATP-binding cassette sub-family B member 6 (Homo sapiens) (UniProt Q9NP58); experiment: blockers of ABCB6-driven porphyrin uptake – K562-ABCB6 cells, flow cytometry, validation set, pilot screen (AID 588550;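 active = inhibition above the screen-wide mean plus 3 SD, about 51%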;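 also: 0% = DMSO wells and 100% = benzethonium chloride 70 µM positive control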); conditions: K562-ABCB6 porphyrin accumulation, 1 h, at 10 µM, stronger effect = higher value
[21] = AML differentiation inducers, ER-HoxA9 marrow cells – cell-based, GFP/MAC1 double positive, flow cytometry, validation set, primary screen (AID 588685;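 active = differentiation response of at least 50%, scaled between solvent and reference control, from cells with both markers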;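 also: compound exposure lasts four days before antibody staining and flow analysis; 0% = DMSO wells and 100% = 5 µM fulvestrant positive control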); conditions: stronger effect = higher value, normalized: vehicle 0, fulvestrant 100
[22] = interference with biotin-avidin bead interaction – biochemical, flow cytometry, bead-based, counter-screen for RGS protein interaction modulators (AID 1783;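 active = inhibition above 50%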;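 also: median green fluorescence of gated singlet beads compared with DMSO control wells; 0% = DMSO wells and 100% = complete loss of bead fluorescence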); conditions: streptavidin beads, fluorescein-biotin binding; at 10 µM, stronger effect = higher value
[23] = molecular target: Guanine nucleotide-binding protein G(o) subunit alpha (Homo sapiens) (UniProt P09471); experiment: retest of RGS8-Galphao interaction hits – biochemical, multiplexed bead flow cytometry, single concentration, confirmation (AID 1836; in the data active = binding response below about 72% or above about 130%; inactive = in between;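 also: Galphao activated as GDP AlF4 complex before binding bead RGS8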); conditions: bead-based flow cytometry RGS8-Galphao binding, fluorescence; at 10 µM; actives lie on both sides
[24] = molecular target: Guanine nucleotide-binding protein G(o) subunit alpha (Homo sapiens) (UniProt P09471); experiment: retest of RGS7-Galphao interaction hits – biochemical, multiplexed bead flow cytometry, single concentration, confirmation (AID 1837; in the data active = response below about 75% or above about 130%; inactive = in between;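 also: fluorescent Galphao activated with GDP and aluminum fluoride binding bead-coupled RGS7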); conditions: bead-based flow cytometry RGS7-Galphao binding; at 10 µM; actives lie on both sides
[25] = molecular target: Regulator of G-protein signaling 16 (Homo sapiens) + Guanine nucleotide-binding protein G(o) subunit alpha (Homo sapiens) (UniProt O15492+P09471); experiment: RGS16 and Galphao interaction regulators – biochemical, single concentration, multiplexed bead flow cytometry, confirmation (AID 1838; in the data active = response below about 74% or above about 130%; inactive = in between;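 also: Galphao activated as the GDP aluminium fluoride complex binding bead-coupled RGS16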); conditions: bead-based flow cytometry, at 10 µM, actives lie on both sides
[26] = molecular target: Guanine nucleotide-binding protein G(o) subunit alpha (Homo sapiens) (UniProt P09471); experiment: RGS4 and Galphao interaction regulators – biochemical, single concentration, multiplexed bead flow cytometry, confirmation (AID 1840; in the data active = binding response below about 74% or above about 130%; inactive = in between); conditions: at 10 µM, actives lie on both sides
[27] = molecular target: Guanine nucleotide-binding protein G(o) subunit alpha (Homo sapiens) + Regulator of G-protein signaling 19 (Homo sapiens) (UniProt P09471+P49795); experiment: RGS19 interaction with Gαo, hit retest – biochemical, single point, multiplexed bead flow cytometry, confirmation (AID 1841; in the data active = response below about 50% or above about 160%; inactive = in between;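 also: 100% = no compound control and 0% = blank background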); conditions: bead-based flow cytometry RGS19-Galphao binding; at 10 µM; actives lie on both sides
[28] = measured here: daughter cell gate
[29] = measured here: mother cell gate
[30] = measured here: daughter cell gate response
[31] = measured here: mother cell gate response

Guanine nucleotide-binding protein G(o) subunit alpha (Homo sapiens), sequence (P09471 whole entry, looked up): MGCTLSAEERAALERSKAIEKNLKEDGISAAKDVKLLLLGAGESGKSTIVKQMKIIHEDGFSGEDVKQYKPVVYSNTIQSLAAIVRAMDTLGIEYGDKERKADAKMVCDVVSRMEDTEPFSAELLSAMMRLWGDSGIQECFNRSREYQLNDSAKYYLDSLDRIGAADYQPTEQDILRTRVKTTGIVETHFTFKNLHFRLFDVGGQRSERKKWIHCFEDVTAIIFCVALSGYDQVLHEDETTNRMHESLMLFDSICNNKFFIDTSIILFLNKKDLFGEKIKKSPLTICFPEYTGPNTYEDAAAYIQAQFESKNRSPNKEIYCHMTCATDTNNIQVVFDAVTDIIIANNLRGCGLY
AP-2 complex subunit beta (Homo sapiens), sequence (P63010 whole entry, looked up, the tested form may be a part, one chain of several): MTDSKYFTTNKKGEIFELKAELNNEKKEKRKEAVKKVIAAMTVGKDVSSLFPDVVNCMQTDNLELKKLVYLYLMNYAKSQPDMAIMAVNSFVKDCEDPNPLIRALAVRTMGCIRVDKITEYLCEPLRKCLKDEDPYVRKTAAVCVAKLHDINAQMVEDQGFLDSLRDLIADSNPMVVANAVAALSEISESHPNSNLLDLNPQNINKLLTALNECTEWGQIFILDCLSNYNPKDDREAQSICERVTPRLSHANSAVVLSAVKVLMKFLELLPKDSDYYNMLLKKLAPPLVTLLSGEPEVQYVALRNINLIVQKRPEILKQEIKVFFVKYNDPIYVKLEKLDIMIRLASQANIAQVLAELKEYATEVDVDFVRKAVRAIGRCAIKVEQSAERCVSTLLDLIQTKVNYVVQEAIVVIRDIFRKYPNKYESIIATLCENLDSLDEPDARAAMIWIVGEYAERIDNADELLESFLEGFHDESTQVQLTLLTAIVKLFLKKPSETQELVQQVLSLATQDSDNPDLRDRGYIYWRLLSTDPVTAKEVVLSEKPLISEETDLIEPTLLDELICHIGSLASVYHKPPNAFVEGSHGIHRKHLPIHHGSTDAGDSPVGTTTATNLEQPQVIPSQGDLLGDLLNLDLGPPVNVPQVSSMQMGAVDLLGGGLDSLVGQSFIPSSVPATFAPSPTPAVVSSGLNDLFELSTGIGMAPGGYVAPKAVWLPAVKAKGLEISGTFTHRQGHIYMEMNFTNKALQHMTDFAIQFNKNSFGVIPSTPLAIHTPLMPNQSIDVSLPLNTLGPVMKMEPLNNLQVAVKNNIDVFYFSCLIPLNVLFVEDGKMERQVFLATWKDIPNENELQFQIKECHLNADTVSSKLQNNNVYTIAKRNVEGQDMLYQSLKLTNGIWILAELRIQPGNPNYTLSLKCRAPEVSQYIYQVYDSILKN
Beta-2 adrenergic receptor (Homo sapiens), sequence (P07550 whole entry, looked up): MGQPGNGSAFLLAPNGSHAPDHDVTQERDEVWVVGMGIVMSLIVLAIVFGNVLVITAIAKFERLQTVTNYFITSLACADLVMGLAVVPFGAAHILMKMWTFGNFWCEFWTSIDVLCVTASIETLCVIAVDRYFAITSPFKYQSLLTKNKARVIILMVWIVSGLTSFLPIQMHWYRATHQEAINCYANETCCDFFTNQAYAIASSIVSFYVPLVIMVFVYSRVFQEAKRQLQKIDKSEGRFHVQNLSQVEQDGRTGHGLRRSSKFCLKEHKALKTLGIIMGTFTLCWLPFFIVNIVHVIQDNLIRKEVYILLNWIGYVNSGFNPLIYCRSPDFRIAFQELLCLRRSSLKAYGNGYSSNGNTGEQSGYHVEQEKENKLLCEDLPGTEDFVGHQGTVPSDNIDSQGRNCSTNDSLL
Integrin beta-1 (Homo sapiens) + Integrin alpha-4 (Homo sapiens), sequence (P05556 whole entry, looked up): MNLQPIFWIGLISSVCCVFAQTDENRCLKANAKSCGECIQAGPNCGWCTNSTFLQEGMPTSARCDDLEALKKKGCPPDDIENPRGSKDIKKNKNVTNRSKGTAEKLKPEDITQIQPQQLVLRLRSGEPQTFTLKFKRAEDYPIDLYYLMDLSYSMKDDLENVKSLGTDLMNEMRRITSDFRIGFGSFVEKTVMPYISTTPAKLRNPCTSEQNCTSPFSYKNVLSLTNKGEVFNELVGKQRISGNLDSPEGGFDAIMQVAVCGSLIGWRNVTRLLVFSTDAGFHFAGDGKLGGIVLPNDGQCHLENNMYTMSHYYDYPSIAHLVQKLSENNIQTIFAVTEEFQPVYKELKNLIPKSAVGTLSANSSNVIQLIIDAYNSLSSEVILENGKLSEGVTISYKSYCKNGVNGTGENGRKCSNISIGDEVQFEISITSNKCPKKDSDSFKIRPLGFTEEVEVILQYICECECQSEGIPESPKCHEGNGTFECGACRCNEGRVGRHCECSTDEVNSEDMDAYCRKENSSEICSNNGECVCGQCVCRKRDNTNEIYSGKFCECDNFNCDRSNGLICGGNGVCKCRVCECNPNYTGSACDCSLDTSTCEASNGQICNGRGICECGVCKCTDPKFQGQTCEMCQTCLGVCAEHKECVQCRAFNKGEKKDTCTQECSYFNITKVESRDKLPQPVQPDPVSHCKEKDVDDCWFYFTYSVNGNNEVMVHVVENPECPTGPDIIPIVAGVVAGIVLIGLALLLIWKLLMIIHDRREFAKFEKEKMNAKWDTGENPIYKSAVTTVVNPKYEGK
Integrin beta-1 (Homo sapiens) + Integrin alpha-4 (Homo sapiens), sequence (P13612 whole entry, looked up): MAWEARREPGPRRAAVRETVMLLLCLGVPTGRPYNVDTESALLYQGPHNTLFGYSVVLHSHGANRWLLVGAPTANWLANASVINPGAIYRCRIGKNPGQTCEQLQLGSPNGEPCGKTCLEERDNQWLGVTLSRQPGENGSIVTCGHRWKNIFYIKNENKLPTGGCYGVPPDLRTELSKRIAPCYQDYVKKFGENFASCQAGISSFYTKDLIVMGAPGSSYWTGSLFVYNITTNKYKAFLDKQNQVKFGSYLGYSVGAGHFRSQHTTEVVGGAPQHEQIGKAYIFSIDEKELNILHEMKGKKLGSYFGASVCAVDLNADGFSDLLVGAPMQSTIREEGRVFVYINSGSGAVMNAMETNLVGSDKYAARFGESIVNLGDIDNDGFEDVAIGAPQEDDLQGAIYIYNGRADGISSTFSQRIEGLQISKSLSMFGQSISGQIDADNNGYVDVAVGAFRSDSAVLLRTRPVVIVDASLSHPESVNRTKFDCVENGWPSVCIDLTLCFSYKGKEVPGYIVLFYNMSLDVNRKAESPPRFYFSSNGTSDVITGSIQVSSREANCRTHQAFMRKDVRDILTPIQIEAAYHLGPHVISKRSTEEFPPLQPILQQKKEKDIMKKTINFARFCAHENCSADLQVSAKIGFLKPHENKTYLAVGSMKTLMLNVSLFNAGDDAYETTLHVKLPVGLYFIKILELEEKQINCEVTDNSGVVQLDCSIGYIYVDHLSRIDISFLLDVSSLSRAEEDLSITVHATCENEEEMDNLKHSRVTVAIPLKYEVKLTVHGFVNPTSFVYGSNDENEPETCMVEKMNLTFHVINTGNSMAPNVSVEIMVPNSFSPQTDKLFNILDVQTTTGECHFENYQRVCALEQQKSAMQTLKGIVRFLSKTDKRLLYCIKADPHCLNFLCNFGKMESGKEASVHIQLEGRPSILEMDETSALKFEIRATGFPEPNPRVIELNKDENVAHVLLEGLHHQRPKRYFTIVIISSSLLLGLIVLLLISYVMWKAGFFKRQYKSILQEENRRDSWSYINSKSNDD
ATP-binding cassette sub-family B member 6 (Homo sapiens), sequence (Q9NP58 whole entry, looked up): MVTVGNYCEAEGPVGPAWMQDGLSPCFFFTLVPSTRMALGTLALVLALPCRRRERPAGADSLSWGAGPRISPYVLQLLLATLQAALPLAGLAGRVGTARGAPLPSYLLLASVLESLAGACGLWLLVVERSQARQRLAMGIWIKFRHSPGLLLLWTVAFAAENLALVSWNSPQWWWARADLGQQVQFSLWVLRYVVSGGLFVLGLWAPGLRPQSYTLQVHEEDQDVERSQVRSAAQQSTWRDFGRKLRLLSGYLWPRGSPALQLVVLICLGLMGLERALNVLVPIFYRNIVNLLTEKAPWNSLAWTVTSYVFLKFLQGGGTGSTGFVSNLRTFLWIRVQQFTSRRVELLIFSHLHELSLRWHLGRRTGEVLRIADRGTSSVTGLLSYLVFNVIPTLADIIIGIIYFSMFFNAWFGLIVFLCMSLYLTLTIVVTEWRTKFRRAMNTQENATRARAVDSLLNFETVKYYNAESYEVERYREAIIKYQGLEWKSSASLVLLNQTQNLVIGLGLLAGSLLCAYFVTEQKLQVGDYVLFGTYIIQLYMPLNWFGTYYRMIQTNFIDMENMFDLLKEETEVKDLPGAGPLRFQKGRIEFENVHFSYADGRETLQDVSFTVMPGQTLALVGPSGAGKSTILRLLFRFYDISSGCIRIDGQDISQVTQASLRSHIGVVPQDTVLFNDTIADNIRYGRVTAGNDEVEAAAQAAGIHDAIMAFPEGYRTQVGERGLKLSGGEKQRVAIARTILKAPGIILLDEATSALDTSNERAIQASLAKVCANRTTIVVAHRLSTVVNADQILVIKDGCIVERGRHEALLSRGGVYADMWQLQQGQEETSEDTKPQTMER
Beta-adrenergic receptor kinase 1 (Homo sapiens), sequence (P25098 whole entry, looked up): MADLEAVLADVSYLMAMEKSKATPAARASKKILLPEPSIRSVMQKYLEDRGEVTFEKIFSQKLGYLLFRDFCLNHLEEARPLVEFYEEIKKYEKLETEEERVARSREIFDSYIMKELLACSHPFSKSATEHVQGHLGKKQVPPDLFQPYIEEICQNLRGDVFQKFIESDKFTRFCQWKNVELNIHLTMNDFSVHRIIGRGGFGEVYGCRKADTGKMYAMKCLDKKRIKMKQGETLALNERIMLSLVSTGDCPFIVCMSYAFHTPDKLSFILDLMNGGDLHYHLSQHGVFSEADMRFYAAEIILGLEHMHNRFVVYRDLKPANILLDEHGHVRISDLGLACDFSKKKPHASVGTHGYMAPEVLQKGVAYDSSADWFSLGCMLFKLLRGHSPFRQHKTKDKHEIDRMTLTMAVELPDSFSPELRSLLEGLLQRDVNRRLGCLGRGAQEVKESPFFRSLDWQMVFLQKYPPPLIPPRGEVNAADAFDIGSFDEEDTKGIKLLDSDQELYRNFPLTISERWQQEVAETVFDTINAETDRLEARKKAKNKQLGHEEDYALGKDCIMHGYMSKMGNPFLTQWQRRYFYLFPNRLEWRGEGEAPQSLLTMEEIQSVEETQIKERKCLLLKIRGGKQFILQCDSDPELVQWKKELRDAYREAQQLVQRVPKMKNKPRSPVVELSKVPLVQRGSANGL

CS(=O)(=O)Nc1cccc(C(=O)CC2(O)C(=O)Nc3ccc(Br)cc32)c1 (stereo unspecified)
95.9%: GFP response relative to DMSO [7, 30]
90.7%: GFP response, % of DMSO [10, 29]
96.2%: GFP response vs DMSO [6, 29] | GFP response relative to DMSO [7, 31]
active: GFP response vs DMSO [2] 150% | percent response of DMSO control [3] 142% | GFP response, % of DMSO [5] 129%
57.6%: double positive events [11]
inactive: percent of DMSO control GFP [1] 85.9% | GFP response vs DMSO [4] 139% | GFP response vs DMSO [6] 101% | GFP response relative to DMSO [7] 98.2% | GFP response vs DMSO [8] 99% | GFP response, % of DMSO [9] 101% | GFP response, % of DMSO [10] 100% | vesicle binding response [11] 34.1% | inhibition [12] -10.8% | superoxide response (% of plate) [13] 112% | aptamer binding inhibition [14] 4% | response [15] -1.29% | inhibition [16] 50% | response [17] -8.12% | binding (% of control) [18] 101% | efflux inhibition (fraction of control) [19] 0.08 | inhibition [20] 7% | differentiation response [21] 5.13%
90.2%: GFP response, % of DMSO [10, 28]
92.4%: GFP response vs DMSO [6, 28]

COc1ccc(CCNC(=O)c2cc3sccc3n2C)cc1OC
inactive: inhibition [22] 0.7% | binding response (% of control) [23] 103% | response (percent of control binding) [24] 106% | response (% of control binding) [25] 103% | binding response (% of control) [26] 102% | response (percent of control binding) [27] 114%

Cc1c(Br)cc(C(=O)N2CCCCCC2)c(C)c1C
inactive: inhibition [22] -0.3% | binding response (% of control) [23] 102% | response (percent of control binding) [24] 102% | response (% of control binding) [25] 102% | binding response (% of control) [26] 102% | response (percent of control binding) [27] 104%

Cn1c(=O)c(C(=O)NCCO)c(O)c2ccccc21
97.3%: GFP response, % of DMSO [10, 29]
103%: GFP response vs DMSO [6, 29]
88.7%: GFP response relative to DMSO [7, 31]
inactive: percent of DMSO control GFP [1] 103% | GFP response vs DMSO [2] 105% | percent response of DMSO control [3] 103% | GFP response vs DMSO [4] 104% | GFP response, % of DMSO [5] 113% | GFP response vs DMSO [6] 101% | GFP response relative to DMSO [7] 87.6% | GFP response vs DMSO [8] 96.2% | GFP response, % of DMSO [9] 98.3% | GFP response, % of DMSO [10] 96.9% | vesicle binding response [11] 185% | inhibition [12] 15.9% | superoxide response (% of plate) [13] 104% | aptamer binding inhibition [14] 6% | response [15] -29.6% | inhibition [16] 6.89% | response [17] 2.23% | binding (% of control) [18] 103% | efflux inhibition (fraction of control) [19] 0 | inhibition [20] 1% | differentiation response [21] -5.97%
102%: GFP response vs DMSO [6, 28]
86.4%: GFP response relative to DMSO [7, 30]
60.8%: double positive events [11]
108%: GFP response, % of DMSO [10, 28]

C[n+]1ccccc1/C=N/O
112%: GFP response, % of DMSO [10, 29]
100%: GFP response relative to DMSO [7, 30]
99.5%: GFP response vs DMSO [6, 28]
143% (active) and 101% (inactive): GFP response vs DMSO [2]
60.5% and 64%: double positive events [11]
101%: GFP response relative to DMSO [7, 31]
99.6%: GFP response vs DMSO [6, 29]
108%: GFP response, % of DMSO [10, 28]
inactive: percent of DMSO control GFP [1] 99.2% and 98.9% | percent response of DMSO control [3] 101% and 95.5% | GFP response vs DMSO [4] 90.2% and 97% | GFP response, % of DMSO [5] 98.2% and 98.3% | GFP response vs DMSO [6] 99% | GFP response relative to DMSO [7] 98.7% | GFP response vs DMSO [8] 100% | GFP response, % of DMSO [9] 98% | GFP response, % of DMSO [10] 111% | vesicle binding response [11] 142% and 180% | inhibition [12] 15.2% and -21.2% | superoxide response (% of plate) [13] 102% and 95% | aptamer binding inhibition [14] 2% and 0% | response [15] 5.73% and -2.86% | inhibition [16] -7.09% and 7.17% | response [17] -0.64% and -1.12% | binding (% of control) [18] 104% and 95.1% | efflux inhibition (fraction of control) [19] -0.2 and -0.47 | inhibition [20] 9% and 0% | differentiation response [21] 0.82% and 2.74%
